Measured values from the supplement of paper PMC7156485.
Values without a mark were called inactive.

Tested on: TDF
Assay: H1.0 immunofluorescence intensity relative to DMSO (% of DMSO); higher = stronger H1.0 induction, active = 120 or more
Settings: concentration: 10 µM; 24 h
Outline: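 Cells were seeded at 800 per well in 384-well plates with RPMI containing 10% FBS; both HCC1569 and TDF lines were used. Compounds were added at 10 µM for 24 h at 37 °C, in triplicate, before fixation in 3.7% formaldehyde and staining with a rabbit anti-H1.0 antibody, an AlexaFluor 647 secondary and DAPI. H1.0 nuclear intensity or cell number is reported as percent of the plate control using the median of replicates, and HCC1569 values were smoothed for positional effects.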
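Note: TDF is a line of transformed human dermal fibroblasts of mesenchymal origin.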

SMILES | H1.0 immunofluorescence intensity
CC(N)(Cc1ccc(O)c(O)c1)C(=O)O (stereo not given) [Methyldopa] | 102
O=C(O)c1ccc(O)c2ncccc12 [8-hydroxy-5-quinolinecarboxylic acid] | 94.9
C[N+]1(CCCCC[N+]2(C)CCCC2)CCCC1.O=C([O-])C(O)C(O)C(=O)O.O=C([O-])C(O)C(O)C(=O)O [Pentolinium di[L(+)-tartrate]] | 92.6
Cc1nc2cc3nc(-c4cccs4)cnc3cc2n1C | 102
Clc1cccc(CNC2=Nc3ccccc3NC23CCNCC3)c1 | 106
O=C(NC(NC(=S)Nc1ccc(F)c([N+](=O)[O-])c1)C(Cl)(Cl)Cl)C(c1ccccc1)c1ccccc1 (stereo not given) | 108
CN(C)CCCC1(c2ccc(F)cc2)OCc2cc(C#N)ccc21 (stereo not given) [Escitalopram] | 98
COc1cc(-c2oc3cc(O)cc(O)c3c(=O)c2OC2OC(CO)C(O)C(O)C2O)cc(OC)c1O (stereo not given) [Syringetine-3-glucoside] | 101
CCc1nn(CCCN2CCN(c3cccc(Cl)c3)CC2)c(=O)n1CCOc1ccccc1 | 95.3
C[C@]12CCC(=O)C=C1CC[C@@H]1[C@@H]2[C@@H](O)C[C@@]2(C)[C@H]1CC[C@]2(O)C(=O)COC(=O)CCC(=O)[O-].[Na+] | 82.3
COc1ccc(-c2nn3c(-c4ccccn4)nnc3s2)cc1OC | 97.3
CCOC(=O)C1=C(C)NC(C)=C(C(=O)OC)C1c1cccc(Cl)c1Cl (stereo not given) [Felodipine] | 86.3
O=C1Nc2cc(Br)ccc2C1=C1N=c2ccccc2=C1NO [(2'Z,3'E)-6-Bromoindirubin-3'-oxime] | 118
CC1=CC(=O)c2ccccc2C1=O [Menadione] | 106
CN(C)CCOc1ccc(-c2nc(=c3ccc4c(c3)CCC=4N=O)c(=C3C=CNC=C3)[nH]2)cc1 | 117
S=C(NCc1ccc2c(c1)OCO2)N1CCN(c2ncnc3c2oc2ccccc23)CC1 | 103
N#CC(=Cc1ccc(O)cc1)C(N)=C(C#N)C#N | 95.4
O=C1NCCc2[nH]c(-c3ccncc3)cc21 [Cdc7/Cdk9 Inhibitor] | 111
O=c1cc(N2CCOCC2)oc2c(-c3ccccc3)cccc12 | 88
O.O.O=c1c(O)c(-c2ccc(O)c(O)c2)oc2cc(O)cc(O)c12 | 101

SMILES | H1.0 immunofluorescence intensity
CCC1=C(C)CN(C(=O)NCCc2ccc(S(=O)(=O)NC(=O)NC3CCC(C)CC3)cc2)C1=O (stereo not given) [Glimepiride] | 93.1
COC1(NC(=O)CSCC#N)C(=O)N2C(C(=O)[O-])=C(CSc3nnnn3C)CSC21.[Na+] (stereo not given) [Cefmetazole sodium] | 91.2
COc1ccccc1OCC(O)CO (stereo not given) [Guaifenesin] | 98
CCOc1nc2cccc(C(=O)O)c2n1Cc1ccc(-c2ccccc2-c2nc(=O)o[nH]2)cc1 | 103
CC(=O)CC/C=C(\C)CC/C=C(\C)CC/C=C(\C)CCC=C(C)C | 104
CC(C)(C)C(=O)C(Oc1ccc(Cl)cc1)n1ccnc1 (stereo not given) [Climbazole] | 92.2
CCN(CC)CC(=O)Nc1c(C)cccc1C.Cl.O [Lidocaine.HCl.H2O] | 89.5
O=C1OC(=O)C2C3CCC(O3)C12 (stereo not given) [Norcantharidin] | 105
C=CCc1ccc(O)c(OC)c1 [Eugenol] | 89.5
OCCN(CCO)c1nc(N2CCCCC2)c2nc(N(CCO)CCO)nc(N3CCCCC3)c2n1 [Dipyridamole] | 85.7
COC(=O)C(=C1OC(=O)C(c2ccccc2)=C1O)c1ccccc1 [Vulpinic acid] | 89.4
O=C(Cc1ccc(Cl)c(Cl)c1)OCCN1CCCC1.O=C(O)C(=O)O [AC 915 oxalate] | 92.1
O=C1NC(=O)C(c2ccccc2)(c2ccccc2)N1 [Phenytoin] | 95.8
CCCCCCCCC=CCCCCCCCC(=O)OCC(CO)OC(=O)CCCCCCCC=CCCCCCCCC (stereo not given) [1,2-Dioleoyl-glycerol (18:1)] | 95.2
O=C(O)C(=S)Cc1ccc(I)cc1 [(2Z)-3-(4-iodophenyl)-2-sulfanyl-2-propenoic acid] | 95.6
CC(N)(Cc1ccc(O)c(O)c1)C(=O)O (racemic) | 90.9
COc1ccc2cc1Oc1ccc(cc1)CC1c3cc(c(OC)cc3CCN1C)Oc1c(OC)c(OC)c(OC)c3c1C(C2)N(C)CC3 (stereo not given) [Hernandezine] | 106
NNCCc1ccccc1.O=S(=O)(O)O [Phenelzine sulfate] | 95.3
CN(C)CCCSc1ccccc1NC(=O)C=Cc1ccccc1 [Cinanserin] | 102
O=c1oc2cc(O)ccc2c2oc3cc(O)ccc3c12 [Coumestrol] | 97.6
